In the supplement of paper PMC8728848:
This excerpt belongs to a sample that is enriched for the strongest signals.

Test system: Gal(b1-3)[GlcNAc(b1-6)]GalNAc
Experiment: glycan array binding signal (z-score within array); higher = stronger binding
Settings: glycan notation: IUPAC condensed, linker removed
Outline: (§1)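 Glycan array binding is given as a within-array Z-score, which can be read as non-binding when negative. The arrays, 3228 of them, came from the Consortium for Functional Glycomics database and were retained only where the protein sequence was available. Z-scores were averaged across arrays of the same protein sequence at different concentrations or buffers and across linkers.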

Chain of 6RG (Lolium perenne) (chain, as listed by the source): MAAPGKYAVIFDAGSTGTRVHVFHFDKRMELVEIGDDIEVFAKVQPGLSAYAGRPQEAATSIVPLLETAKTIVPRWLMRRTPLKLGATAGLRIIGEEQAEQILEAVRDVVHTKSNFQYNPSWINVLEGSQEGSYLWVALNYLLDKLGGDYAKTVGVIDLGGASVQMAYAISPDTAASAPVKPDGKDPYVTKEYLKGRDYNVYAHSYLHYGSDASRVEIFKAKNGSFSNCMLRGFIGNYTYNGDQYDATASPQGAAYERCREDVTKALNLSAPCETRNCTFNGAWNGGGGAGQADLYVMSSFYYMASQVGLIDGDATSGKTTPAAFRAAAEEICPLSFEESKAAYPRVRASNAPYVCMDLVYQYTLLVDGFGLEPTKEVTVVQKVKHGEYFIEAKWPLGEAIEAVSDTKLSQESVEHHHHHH
Chain of Neurocan (Homo sapiens), O14594 (O14594 other isoform, or with tags, fused parts or gaps): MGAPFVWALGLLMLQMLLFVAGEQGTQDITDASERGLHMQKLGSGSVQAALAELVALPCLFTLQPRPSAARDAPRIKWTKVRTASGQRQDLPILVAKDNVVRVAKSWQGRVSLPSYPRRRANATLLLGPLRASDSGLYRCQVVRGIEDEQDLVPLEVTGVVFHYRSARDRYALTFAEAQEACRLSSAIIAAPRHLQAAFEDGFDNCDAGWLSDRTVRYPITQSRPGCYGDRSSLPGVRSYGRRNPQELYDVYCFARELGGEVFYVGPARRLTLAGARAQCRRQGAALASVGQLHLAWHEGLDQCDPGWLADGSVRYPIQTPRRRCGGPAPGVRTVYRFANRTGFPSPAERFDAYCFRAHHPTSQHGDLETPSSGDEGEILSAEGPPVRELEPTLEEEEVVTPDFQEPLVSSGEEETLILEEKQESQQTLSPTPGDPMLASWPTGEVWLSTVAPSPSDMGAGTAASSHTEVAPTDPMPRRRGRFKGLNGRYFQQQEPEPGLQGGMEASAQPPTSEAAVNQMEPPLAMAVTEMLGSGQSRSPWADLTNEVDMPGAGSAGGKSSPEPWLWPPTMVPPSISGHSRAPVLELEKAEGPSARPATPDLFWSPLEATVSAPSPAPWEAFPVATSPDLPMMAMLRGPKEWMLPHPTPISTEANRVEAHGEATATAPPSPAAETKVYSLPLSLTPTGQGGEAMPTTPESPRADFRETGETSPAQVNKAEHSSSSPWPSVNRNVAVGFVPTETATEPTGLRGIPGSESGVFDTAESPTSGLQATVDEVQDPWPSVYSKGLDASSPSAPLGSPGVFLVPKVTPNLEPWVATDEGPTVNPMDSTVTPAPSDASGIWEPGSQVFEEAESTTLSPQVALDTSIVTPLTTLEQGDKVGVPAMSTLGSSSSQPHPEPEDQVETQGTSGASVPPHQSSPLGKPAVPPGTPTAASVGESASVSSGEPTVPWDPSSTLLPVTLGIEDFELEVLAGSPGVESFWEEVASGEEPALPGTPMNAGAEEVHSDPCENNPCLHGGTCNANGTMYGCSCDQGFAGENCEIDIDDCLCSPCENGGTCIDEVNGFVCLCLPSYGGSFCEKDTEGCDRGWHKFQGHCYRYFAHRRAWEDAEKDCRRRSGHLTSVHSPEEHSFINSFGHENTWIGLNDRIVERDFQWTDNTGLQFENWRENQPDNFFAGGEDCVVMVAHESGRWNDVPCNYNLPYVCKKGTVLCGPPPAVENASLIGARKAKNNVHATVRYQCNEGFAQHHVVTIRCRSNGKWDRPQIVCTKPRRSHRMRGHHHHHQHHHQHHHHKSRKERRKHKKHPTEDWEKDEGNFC
Chain of Aggrecan (Rattus norvegicus), NP_071526 (chain, as listed by the source): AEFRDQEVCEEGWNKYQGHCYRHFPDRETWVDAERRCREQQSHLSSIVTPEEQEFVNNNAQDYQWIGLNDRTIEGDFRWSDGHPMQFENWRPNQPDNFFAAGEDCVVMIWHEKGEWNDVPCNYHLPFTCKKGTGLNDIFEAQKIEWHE
Chain of CHI3L1 (Homo sapiens), P36222 (P36222 whole entry): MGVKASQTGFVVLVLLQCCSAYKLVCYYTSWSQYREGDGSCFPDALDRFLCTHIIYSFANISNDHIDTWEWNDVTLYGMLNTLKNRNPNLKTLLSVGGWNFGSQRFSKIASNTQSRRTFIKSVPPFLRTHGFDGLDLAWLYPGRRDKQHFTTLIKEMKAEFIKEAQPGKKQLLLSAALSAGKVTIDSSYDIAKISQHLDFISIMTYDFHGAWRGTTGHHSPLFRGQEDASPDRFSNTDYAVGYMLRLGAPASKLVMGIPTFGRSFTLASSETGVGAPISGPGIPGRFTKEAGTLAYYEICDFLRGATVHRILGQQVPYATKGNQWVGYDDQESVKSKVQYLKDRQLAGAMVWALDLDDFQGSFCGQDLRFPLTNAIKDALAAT
Chain of 6RG (Lolium perenne), B9U140 (B9U140 entry or part of it): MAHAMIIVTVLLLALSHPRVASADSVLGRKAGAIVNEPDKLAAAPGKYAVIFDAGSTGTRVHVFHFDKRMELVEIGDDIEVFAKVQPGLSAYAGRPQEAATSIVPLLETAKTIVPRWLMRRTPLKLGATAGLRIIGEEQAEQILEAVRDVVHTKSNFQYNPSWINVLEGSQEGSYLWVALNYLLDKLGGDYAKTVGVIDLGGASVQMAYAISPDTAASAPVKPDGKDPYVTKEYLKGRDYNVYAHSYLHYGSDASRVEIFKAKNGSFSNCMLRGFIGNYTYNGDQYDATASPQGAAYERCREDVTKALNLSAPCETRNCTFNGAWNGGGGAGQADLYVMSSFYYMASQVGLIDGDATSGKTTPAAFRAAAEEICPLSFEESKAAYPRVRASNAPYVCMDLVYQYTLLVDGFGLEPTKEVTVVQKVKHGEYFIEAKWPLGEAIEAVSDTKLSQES

| Substance | glycan array binding signal (z-score) |
| --- | --- |
| HARE (Homo sapiens), Q8WWQ8 | -0.451 |
| 6RG (Lolium perenne) | -0.16 |
| MpAFP RI GFP (Marinomonas primoryensis) | -0.258 |

Test system: Gal(b1-3)[Neu5Ac(a2-6)]GlcNAc(b1-6)Gal(b1-4)Glc
Experiment: as above
Settings: glycan notation: IUPAC condensed, linker removed
Outline: as §1

| Substance | glycan array binding signal (z-score) |
| --- | --- |
| Aggrecan (Rattus norvegicus), NP_071526 | -0.144 |
| 6RG (Lolium perenne) | 4.25 |
| 6RG (Lolium perenne), B9U140 | -0.249 |

Test system: Gal(b1-4)GlcNAc(b1-2)Man(a1-3)Man(b1-4)GlcNAc(b1-4)GlcNAc
Experiment: as above
Settings: glycan notation: IUPAC condensed, linker removed
Outline: as §1

| Substance | glycan array binding signal (z-score) |
| --- | --- |
| Neurocan (Homo sapiens), O14594 | 0.015 |
| CHI3L1 (Homo sapiens), P36222 | -0.118 |
| Siglec-8 (Homo sapiens), Q9NYZ4 | -0.306 |
